HT1080 IDH1KD tx – HT-1080 IDH1 knockdown cell toxicity (counter line). HT-1080 IDH1 knockdown viability, ATP luminescence, 48 h. Potency, µM (series often up to 46.1 µM), for inactives: at the highest dose activity, negative = toxicity, actives largely listed as cytotoxic. AID 686971. hit rate 2% among 360,000;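 also: potency is read from the fitted curve at half-maximal effect; 0% = DMSO wells and -100% = cell-free medium wells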
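In this qHTS, HT-1080 cells depleted of IDH1 are exposed for 48 h at 37 °C to compound titrations. Toxicity is scored from CellTiter-Glo luminescence, with DMSO as full viability and medium alone as none.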
HT1080NT lethal – kills 2HG-producing HT-1080-NT fibrosarcoma cells | HT-1080-NT fibrosarcoma viability, CellTiter-Glo ATP luminescence, 48 h | Potency, µM (top dose mostly 46.1 µM), for inactives: at the top dose activity, negative = less viability, hits mostly cytotoxic | hit rate 1.6% among 360,000;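 also: NT is the 2HG producing partner of a matched IDH1 knockdown line; potency is read from the fitted curve at half-maximal effect; 0% = DMSO-treated cells and -100% = media-only wells without cells; nearly all actives have a fitted effect of over 55% in size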
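Toxicity toward the 2HG-producing NT line was scored as %Activity, normalised to DMSO and no-cell wells, from CellTiter-Glo luminescence after 48 hours' treatment.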
DT40 TDP1 no CPT – qHTS for Inhibitors of human tyrosyl-DNA phosphodiesterase 1 (TDP1): qHTS in cells in absence of CPT; Potency, µM (series often up to 46.2 µM), for inactives: top-dose activity change, negative = growth inhibition, actives largely listed as inhibitors; DT40 Tdp1-/- hTDP1 cells, no CPT, ATP luminescence, 48 h; hit rate 15% among 420,000; also: potency is read from the fitted curve at half-maximal effect; nearly all actives have a fitted effect of over 55% in size
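Seeded 400 DT40-hTDP1 cells/well (vehicle DMSO, no 20 nM CPT); pinned compounds; ≥48 hr at 37 °C; CellTiter-Glo luminescence as viability measure.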
IL1B secr inh – blocks inflammasome-driven IL-1 beta release; THP-1 LPS/ATP IL-1B secretion, AlphaLISA, 16 h; active compounds read low; activity change, % at 57.5 µM; hit rate 4.7% among 360,000; AID 743279; in the data active = activity change below about -50%; inconclusive = mostly about -30% to -49%
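THP-1 cells pretreated 1 hr with compounds (up to 57.5 uM final), then stimulated with LPS (250 ng/mL final) plus ATP (1.25 mM final); secreted IL-1B measured by AlphaLISA after 16 hr, decreased signal indicating inhibition.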
TDP1 cell CPT – growth inhibition of DT40 Tdp1-/-;hTDP1 cells with camptothecin (screen for TDP1 inhibitors). Potency, µM (titrated, usually from 46.2 µM), for the others: at the top dose activity change, negative = growth inhibition, hits mostly inhibitors. hit rate 12% among 420,000. chicken DT40 Tdp1-/-;hTDP1 cells + 20 nM CPT, ATP luminescence, 48 h. AID 686979; also: potency is read from the fitted curve at half-maximal effect; nearly all actives have a fitted effect of over 55% in size
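Cell growth measured by CellTiter-Glo luminescence after a minimum 48 h, 37 C compound exposure with 20 nM CPT in Tdp1-knockout DT40 cells stably expressing hTDP1, seeded 400/well; qHTS titration format.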
Starred values were filed as active, the others as inactive; u = inconclusive; x = not tested or not shown; [ ] = another dose, or the depositor's remark. This is a sample that favours compounds with a hit; in the whole collection about 19% have one here. Unless noted, calls follow the shape of the dose curve; as a rule, active = well fitted curve in the direction sought with a large enough effect; inconclusive = small, poorly fitted or top-dose-only effect, or another doubt; inactive = no such curve, though single readings can be large; an effect the other way counts as inactive or inconclusive. Unless noted, % is scaled to controls: 0 for no effect and ±100 for the full control effect.

SMILES	HT1080 IDH1KD tx	HT1080NT lethal	DT40 TDP1 no CPT	IL1B secr inh	TDP1 cell CPT
CC(=O)NN1C(=O)c2ccc3c4c(ccc(c24)C1=O)C(=O)N(NC(C)=O)C3=O	-0.4%	-13.9%	u	82.5	u
NC(=O)CC(NC(=O)Cc1cccc2ccccc12)c1ccc(NCCc2ccccc2F)c([N+](=O)[O-])c1 (configuration not stated)	5.7%	14.6%	u	20.4	20.6µM*
CCOC(=O)/C(C#N)=C\c1cn(C)c2ccccc12	-13.3%	-12.3%	-10.7%	2.0	24.8%
CC(C)(C)c1cc(NC(=O)C2(C)CCN2C(=O)c2ccccc2CCc2ccccc2)no1 (configuration not stated)	-24.3%	-2.7%	20.6µM*	6.1	u
CCS(=O)(=O)c1ccc(-c2csc(-c3ccccc3Cl)n2)c(Cl)c1Cl	10.5%	17.0%	23.1µM*	-25.4	u
COc1ccc(S(=O)(=O)N2CCCC2c2cccs2)cc1 (configuration not stated)	0.1%	1.4%	8.2µM*	0.0	5.8µM*
COC(=O)[C@@]1(Cc2ccccc2)[C@H]2C(=O)N(C)C(=O)[C@H]2[C@H]2CN=C(SCc3ccc(C#N)cc3)N21	4.8%	5.7%	u	-9.9	u
CC(C)(C)NC(=O)c1cc(F)c(F)cc1Cl	14.5%	8.9%	-1.5%	-7.6	3.5%
COc1cccc(CN2CCN(C(=O)c3cc(-c4cccnc4)nc4ccc(C)cc34)CC2)c1	-11.8%	-18.4%	11.6µM*	6.1	23.1µM*
C[C@@]12C(=O)N(c3ccccc3)C(=O)N1[C@@H]1c3ccccc3OC[C@@H]1[C@H]2c1ccccc1	-18.8%	-13.9%	u	-5.9	16.4µM*
COc1ccc(N=C2CC(C)(C)CC(=O)/C2=C(/O)c2ccccc2)cc1	4.4%	11.9%	u	7.7	-18.6%
O=C(c1ccc2c(c1)N(Cc1cccc(Cl)c1)C(=O)c1ccccc1S2(=O)=O)N1CCN(Cc2ccccc2)CC1	x	x	9.2µM*	x	14.6µM*
COC(=O)c1c(-c2ccc(Cl)cc2)noc1N1CCN(c2cccc(C(F)(F)F)c2)CC1	x	x	23.1µM*	x	14.6µM*
CCC(C)c1ccccc1NC(=O)Cc1coc2cc3c(cc12)CCC3 (configuration not stated)	-4.2%	1.1%	18.4µM*	-12.5	u
COc1ccc(C(C)=O)cc1COc1nc(C)nc2ccccc12	3.8%	3.2%	-20.9%	19.0	-1.0%
Cc1cccc(OCC(=O)NNC(=O)C2CCN(c3ncnc4sc(C)c(C)c34)CC2)c1	-0.4%	5.2%	u	6.0	u
NS(=O)(=O)c1ccc(N=Nc2cc3ccccc3c(C(=O)O)c2O)cc1	x	x	1.12µM*	x	0.398µM*
COc1ccc(NC(=O)COc2ccc(C(=O)NCc3cccnc3)cc2OC)cc1	13.7%	-3.2%	u	7.0	u
COc1ccc(C(=O)N2CCC(C(=O)O)CC2)cc1	5.9%	7.5%	6.9%	10.2	-6.3%
Cc1ccc(CC(=O)OC(C)C(=O)NC2CCCCC2C)cc1C (configuration not stated)	7.6%	-1.8%	u	-21.6	u
CCOc1cccc(/C=N/NC(=O)c2ccc3c(c2)OCCO3)c1O	u	u	4.11µM*	62.0	2.59µM*
CC(C)(C)c1cc(Cl)c(O)c(NC(=S)NC(=O)c2cccnc2)c1	u	-23.3%	6.51µM*	9.4	4.61µM*
COc1ccc(NC(=O)CSc2nnc(C3CC3)n2N)cc1	2.9%	11.9%	-3.4%	2.2	8.8%
Cc1ccccc1C(=O)N1CCc2cc(-c3nc(NC(=O)Cc4ccc5c(c4)OCO5)sc3C)ccc21	-4.9%	-2.4%	6.51µM*	u	7.31µM*
O=C1CC(SC2=NCCS2)C(=O)N1c1ccc(Cl)cc1 (configuration not stated)	13.1%	8.5%	0.4%	-0.2	6.0%
SMILES	HT1080 IDH1KD tx	HT1080NT lethal	DT40 TDP1 no CPT	IL1B secr inh	TDP1 cell CPT
Cc1ccc(CN(c2ccc(C(=O)Nc3ccc4c(c3)OCO4)cc2)S(C)(=O)=O)cc1	-6.2%	-0.2%	9.3%	-3.7	0.6%
O=C(Cc1ccsc1)NCC(=O)Nc1ccc(F)c(F)c1	2.9%	3.0%	18.2%	13.2	3.1%
CC(C)c1ccc(C2C3=C(CC(C)(C)CC3=O)NC3=C2C(=O)c2ccccc23)cc1 (configuration not stated)	u	u	u	u	20.6µM*
COc1ccc(-c2cc(C3CCN(Cc4ccc([N+](=O)[O-])cc4)CC3)[nH]n2)cc1	u	-12.0%	u	-84.0*	-24.6%
Cc1ccc(C(C(=O)Nc2ccc(C(C)C)cc2)N(C)C(=O)c2ccc(=O)[nH]c2)cc1 (configuration not stated)	-17.3%	-4.3%	18.4µM*	-14.7	-10.3%
COc1ccc2[nH]c3c(c2c1)CCN1C(=O)N([C@@H](C)C(=O)NCc2ccco2)C(=O)[C@]31C	-0.3%	1.2%	u	0.0	u
Cc1c(N2C(=O)/C(=C/c3cccc4ccccc34)SC2=S)c(=O)n(-c2ccccc2)n1C	-1.7%[9.24 µM]	-19.8%	-16.8%	-79.9*	u
CC1Cc2ccccc2N1S(=O)(=O)c1cnc[nH]1 (configuration not stated)	-0.8%	-0.6%	-2.2%	-20.8	0.9%
COc1ccc(-c2ncccc2OC(=O)C23CC4CC(CC(C4)C2)C3)cc1	-7.3%	-0.3%	23.1µM*	14.5	18.4µM*
Cc1cc2cc(CN(Cc3cccs3)C(=S)NCC3CCCO3)c(=O)[nH]c2cc1C (configuration not stated)	-6.1%	-5.7%	u	-65.9*	u
Cc1ccc(Cn2nnc3c(=O)[nH]c(C4CCN(S(=O)(=O)c5ccccc5F)CC4)nc32)cc1	u	u	-0.3%	-60.6*	-3.7%
CCN(C(=O)CCc1nc(-c2ccccc2F)no1)c1cc(OC)ccc1OC	1.6%	11.6%	u	-11.5	23.1µM*
N#Cc1ccc(Nc2nc(-c3ccc(O)cc3O)cs2)cc1C(F)(F)F	u	u	10.3µM*	-100.7*	13µM*
O=C(NCC1CC1)c1ccc(-n2ccnc2)c2ccoc12	20.4%	u	-1.7%	6.1	-14.1%
S=c1[nH]nc(C2CCCCC2)o1	11.5%	2.4%	11.0%	13.4	0.1%
CCOc1ccc(NS(=O)(=O)c2cc(C(=O)N3CC(C)OC(C)C3)ccc2C)cc1 (configuration not stated)	7.2%	0.6%	-14.0%	14.4	-10.3%
CCN(CC)C(=O)[C@H]1CC(CC(=O)NCc2ccco2)C(=O)N2CCc3c([nH]c4ccc(OC)cc34)[C@]12C (some centres not stated)	-1.1%	-0.1%	-24.8%	-5.1	-14.6%

Source: PubChem BioAssay
